Here are results for 40 compounds from PubChem BioAssay (EPA / NIEHS).

What is called AC50 is the concentration giving half of the maximal activity seen.

Structures are written as SMILES. The source made the active and inactive calls. How the source made its calls: active means hit-call score of the fitted dose curve at least 0.9, where 1 is the maximum; inactive means score below 0.9.

Read-out in this assay: catalase (CAT), CAT (gene 847)
Briefly: LTEA_HepaRG_CAT: Life Technologies and Expression Analysis (LTEA) Assay for catalase (CAT) using HepaRG (AID 2283452).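 On AC50: TaqMan qRT-PCR signal normalized to ACTB GAPDH and POLR2A housekeeping genes.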 The note with it: mRNA level, 48 h; actives raise or lower the signal. On the procedure: LTEA_HepaRG is a cell based, multiplexed-readout assay that uses HepaRG, a human liver cell line, with measurements taken at 48 hours after chemical dosing on a 96-well plate.LTEA_HepaRG_CAT is one of 102 assay component(s) measured in the LTEA HepaRG cell culture assay. It is a marker of Oxidative Stress.Data from the assay component LTEA_HepaRG_CAT was analyzed into 1 endpoint. This assay endpoint, LTEA_HepaRG_CAT, was analyzed with bidirectional fitting relative to DMSO as the negative control and baseline of activity. Using a type of inducible reporter, measures of mRNA induction for gain or loss-of-signal activity can be used to understand regulation of transcription factor activity. To generalize the intended target to other relatable targets, this assay endpoint is annotated to the catalase intended target family, where the subfamily is oxidative stress.
A total of 1060 chemcials from the ToxCast library were tested in eight-point concentration-response experiments. Cell culture and cytotoxicity assays were conducted at Thermo Fisher Scientific's Custom Services facility (Madison, WI). A single lot of human HepaRG cells (Thermo Fisher Scientific, Frederick, MD) was used for the cell culture experiments. 96-well format collagen type I coated plates of human HepaRG cells were prepared using established methods. Briefly, cryopreserved HepaRG cells were thawed, plated at a density of approximately 100,000 cells/well in HepaRG Thaw, Plate, and General Purpose media (HPRG770, Thermo Fisher Scientific), and incubated for 48 hours. 0.5% DMSO was selected as vehicle control to balance the requisite need of DMSO in HepaRG cultures to maintain differentiation (for example, baseline metabolism, proportions of hepatocytes vs. cholangiocytes), while enabling further hepatic receptor pathway activation (for example, PXR and CAR) in response to chemical exposure. 48 hours after plating, the culture medium was replaced with HepaRG Serum-Free Incudtion Media. Cells were exposed to each test chemical in duplicate and maintained in CO2 incubators for another 48 hours. Chemical plates were thawed to room temperature and 200x concentrations of treatment groups were prepared. 8-point conentration-reponse curves were made with the highest exposure at 100 uM, followed by half-log dilutions, all in 0.5% DMSO. Each test plate contained variouse controls, induction positive controls (1mM phenobarbital), cytotoxicity positive controls ([…] aflatoxin B1), vehicle controls (0.5% DMSO), and total lysis controls (0.5% DMSO). Cell morphology images were taken using an Essen IncuCyte FLR automated microscope, with six 96-well plates imaged in about 24 minutes. Images were captured and exported and JPEG files. Spent culture media was transfered to black-well plates for the LDH assay, and remaining media was sorted at -80 C for later use. Cells were treated with RLT buffer and frozen until shipped for gene expression analysis. Total RNA was isolated from the cell suspension in 75 uL of Buffer RLT (Qiagen, Germantown, MD 20874) by Quintiles/Expression Analysis (Durham, NC) using a custom isolation procedure. Total RNA from each plate well was transferred to a preamplification plate. Fluidigm's 96.96 Dynamic ArrayTM (Fluidigm, Amsterdam, the Netherlands) technology was used for gene expression analyses by quantitative reverse transcription polymerase chain reaction (qRT-PCR, performed by Quintiles/Expression Analysis, Durham, NC)89. Standard TaqManTM Assays (Applied Biosystems/ThermoFisher Scientific, Foster City, CA) were used to assess the expression of 93 genes selected based on their selectivity and sensitivity to important hepatic receptors known to be modulated by environmental chemicals; importance in human hepatocyte functionality; and hepatotoxicity. […]
In the case of `CC(=O)OCC(COC(C)=O)OC(C)=O`, the outcome was inactive.
Still for that read-out and setting: to `CC1(C)C(=O)NC(=O)N1CO` belongs “inactive”.
Take `CC(=O)O[C@]1(C(C)=O)CC[C@H]2[C@@H]3C=C(Cl)C4=CC(=O)[C@@H]5C[C@@H]5[C@]4(C)[C@H]3CC[C@@]21C`: the concentration at half-maximal activity (AC50) is 50 µM (active).
Turning to `N[C@@H](Cc1c[nH]c2ccccc12)C(=O)O`, the compound was classed as inactive.
Turning to `CN(C)C(=O)NC1(c2ccccc2)CCN(CCC[C@]2(c3ccc(Cl)c(Cl)c3)CCCN(C(=O)c3ccccc3)C2)CC1`, the AC50 was 18.8 µM (active).
Consider `CCCCC(CC)COP(=O)(OCC(CC)CCCC)OCC(CC)CCCC` (stereo not given), for which the call was inactive.
Still for that read-out and setting: to `CCCC[C@H]1CN(CC2CCOCC2)C(=O)OC12CCN(C1(C)CCN(C(=O)c3c(C)ncnc3C)CC1)CC2` belongs “inactive”.
For the compound `O=C1NC(=O)C(c2ccccc2)(c2ccccc2)N1`, the call was inactive.
Still for that read-out and setting: to `NC(=Nc1ccccc1)Nc1ccccc1` belongs “inactive”; to `Cc1cc(SC2=C(O)C[C@@](CCc3ccc(N)cc3)(C(C)C)OC2=O)c(C(C)(C)C)cc1CO`, “inactive”.
The same measure, in the same setting: to `COC(=O)CCC(=O)OC` belongs “inactive”; to `CSc1ccc(Oc2ccc(S(N)(=O)=O)cc2CN(C)C)cc1C`, “inactive”.
The same measure, in the same setting: to `CC1=C(C)S(=O)(=O)CCS1(=O)=O` belongs “inactive”; to `O=C1O[C@H]([C@H](O)CO)C(O)=C1O`, “inactive”.
As for `C=CCCCCCCCCCCCC`, the result was inactive.
On to `Nc1nc(=S)c2[nH]cnc2[nH]1`, for which the concentration at half-maximal activity (AC50) is 7.04 µM (active).
`CC(C)COC(=O)CCCCC(=O)OCC(C)C`: the compound was classed as inactive.
As to `NC=O`, the compound was called inactive.
With `CC(C)c1cccc(C(C)C)c1`, the result was inactive.
`CCc1nc(N)nc(N)c1-c1ccc(Cl)cc1`: the half-maximal activity concentration (AC50) is 30.6 µM (active).
`CC(=O)S[C@H](C(=O)N[C@H]1Cc2ccccc2[C@H]2CCC[C@@H](C(=O)O)N2C1=O)C(C)C`: the call was inactive.
Consider `COc1ccc(C(=O)Nc2nc3ccccc3c(NCc3ccccc3)c2C#N)cc1`, for which the AC50 was 18.7 µM (active).
`CCOCCOCCO`: the result was inactive.
On the same count and under the same terms, to `CCCCC(CC)COC(=O)CCCCCCCC(=O)OCC(CC)CCCC` (stereo not given) belongs “inactive”.
On the same count and under the same terms, to `CC(C)(C)c1ccccc1` belongs “inactive”; to `Cc1occc(=O)c1O`, “inactive”; to `O=C1CCCCC1`, “inactive”.
As to `Cn1cnc2c1c(=O)[nH]c(=O)n2C`, the compound was classed as inactive.
On to `CCCCCCCCCCCCCCCCO`, for which the AC50 was 9.92 µM (active).
As for `CC(N)=O`, the result was inactive.
The same measure, in the same setting: to `Cc1cn([C@H]2C=C[C@@H](CO)O2)c(=O)[nH]c1=O` belongs “inactive”; to `Cc1cc(Cc2ccc(N)c(C)c2)ccc1N`, “inactive”; to `NCCOCCOCCN`, “inactive”.
As to `CCc1cc(C2=C(C(=O)O)N(c3ccccc3C(F)(F)F)S(=O)(=O)c3ccccc32)cc2c1OCO2`, the AC50 was 50 µM (active).
On the same count and under the same terms, to `COC(=O)[C@H]1[C@H]2C[C@@H]3c4[nH]c5cc(OC)ccc5c4CCN3C[C@H]2C[C@@H](OC(=O)c2cc(OC)c(OC)c(OC)c2)[C@@H]1OC` belongs 42.2 µM (active).
Same read-out and setting: to `O=C(N[C@@H](c1ccccc1)[C@@H]1CCCCN1)c1cccc(C(F)(F)F)c1Cl` belongs 56.7 µM (active).
As for `Cc1ccc(C(C)(C)C)c(O)c1`, the compound was called inactive.
On to `Cc1ccc(-c2cc(C(F)(F)F)nn2-c2ccc(S(N)(=O)=O)cc2)cc1`, for which the half-maximal activity concentration (AC50) is 83.6 µM (active).
For `CC(COCC(C)OC(=O)c1ccccc1)OC(=O)c1ccccc1` (stereo not given), the compound was called inactive.
Still for that read-out and setting: to `CCCCCCC(C=O)=Cc1ccccc1` belongs “inactive”.
